Counter-ions that a name gives are not always drawn.
Key:
Details in all cases: treatment time: 24 h
A549-ACTB-RAB5A [1] = assay: lowest phenotypically active concentration; higher = less potent
Procedure, shortened: (§1)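 Phenotypic activity depended on meeting both a deviation and a reproducibility criterion. The fifteen gene-edited A549, HepG2 and WPMY1 reporter lines were treated at 0.3, 1, 3 or 9 µM for 24 h, four wells each, then imaged live with features normalised to solvent control wells. Deviation required ≥3 of 4 wells past the 95th percentile of control Euclidean distances, and reproducibility a median replicate Pearson correlation above the 95th percentile of non-replicates.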

A549-CANX-COX4 [2] = assay: as above
Procedure, shortened: as §1

A549-GM130-SQSTM1 [3] = assay: as above
Procedure, shortened: as §1

A549-TP53BP1-CLTA [4] = assay: as above
Procedure, shortened: as §1

A549-TUBA1B-RELA [5] = assay: as above
Procedure, shortened: as §1

A549-ACTB-RAB5A [6] = assay: phenotypically active (imaging signature differs from DMSO and reproducible) at any of 0.3-9 uM (binary (1 = active, 0 = inactive)); higher = active
Procedure, shortened: as §1

A549-CANX-COX4 [7] = assay: as above
Procedure, shortened: as §1

A549-GM130-SQSTM1 [8] = assay: as above
Procedure, shortened: as §1

A549-TP53BP1-CLTA [9] = assay: as above
Procedure, shortened: as §1

A549-TUBA1B-RELA [10] = assay: as above
Procedure, shortened: as §1

HepG2-ACTB-RAB5A = assay: as above
Procedure, shortened: as §1

HepG2-CANX-COX4 = assay: as above
Procedure, shortened: as §1

HepG2-GM130-SQSTM1 = assay: as above
Procedure, shortened: as §1

HepG2-TP53BP1-CLTA = assay: as above
Procedure, shortened: as §1

HepG2-TUBA1B-RELA = assay: as above
Procedure, shortened: as §1

WPMY1-ACTB-RAB5A = assay: as above
Procedure, shortened: as §1

WPMY1-CANX-COX4 = assay: as above
Procedure, shortened: as §1

WPMY1-GM130-SQSTM1 = assay: as above
Procedure, shortened: as §1

WPMY1-TP53BP1-CLTA = assay: as above
Procedure, shortened: as §1

WPMY1-TUBA1B-RELA = assay: as above
Procedure, shortened: as §1

Row | Compound | lowest phenotypically active concentration (A549-ACTB-RAB5A [1]) [µM] | lowest phenotypically active concentration (A549-CANX-COX4 [2]) [µM] | lowest phenotypically active concentration (A549-GM130-SQSTM1 [3]) [µM] | lowest phenotypically active concentration (A549-TP53BP1-CLTA [4]) [µM] | lowest phenotypically active concentration (A549-TUBA1B-RELA [5]) [µM] | phenotypically active (A549-ACTB-RAB5A [6]) | phenotypically active (A549-CANX-COX4 [7]) | phenotypically active (A549-GM130-SQSTM1 [8]) | phenotypically active (A549-TP53BP1-CLTA [9]) | phenotypically active (A549-TUBA1B-RELA [10]) | phenotypically active (HepG2-ACTB-RAB5A) | phenotypically active (HepG2-CANX-COX4) | phenotypically active (HepG2-GM130-SQSTM1) | phenotypically active (HepG2-TP53BP1-CLTA) | phenotypically active (HepG2-TUBA1B-RELA) | phenotypically active (WPMY1-ACTB-RAB5A) | phenotypically active (WPMY1-CANX-COX4) | phenotypically active (WPMY1-GM130-SQSTM1) | phenotypically active (WPMY1-TP53BP1-CLTA) | phenotypically active (WPMY1-TUBA1B-RELA)
1 | CC1=C(C(=O)Nc2cc3cn[nH]c3cc2F)C(c2ccc(C(F)(F)F)cc2)CC(=O)N1 (stereo not given) | ≤ 0.3 | 1 | 1 | ≤ 0.3 | ≤ 0.3 | 1 (active) | 1 (active) | 1 (active) | 1 (active) | 1 (active) | 1 (active) | 1 (active) | 1 (active) | 1 (active) | 1 (active) | 1 (active) | 1 (active) | 1 (active) | 1 (active) | 1 (active)
2 | CC(=O)O[C@H]1C(=O)[C@@]2(C)[C@H]([C@H](OC(=O)c3ccccc3)[C@]3(O)C[C@H](OC(=O)[C@H](O)[C@@H](NC(=O)c4ccccc4)c4ccccc4)C(C)=C1C3(C)C)[C@]1(OC(C)=O)CO[C@@H]1C[C@@H]2O [paclitaxel] | ≤ 0.3 | ≤ 0.3 | ≤ 0.3 | ≤ 0.3 | ≤ 0.3 | 1 (active) | 1 (active) | 1 (active) | 1 (active) | 1 (active) | 1 (active) | 1 (active) | 1 (active) | 1 (active) | 1 (active) | 1 (active) | 1 (active) | 1 (active) | 1 (active) | 1 (active)
3 | O=C(NCCCNc1nc(Nc2cccc(NC(=O)N3CCCC3)c2)ncc1I)c1cccs1 | 1 | 3 | 3 | 3 | 3 | 1 (active) | 1 (active) | 1 (active) | 1 (active) | 1 (active) | 1 (active) | 1 (active) | 1 (active) | 1 (active) | 1 (active) | 1 (active) | 1 (active) | 1 (active) | 1 (active) | 1 (active)
4 | CON(C)C(=O)N1N=C(c2cc(F)ccc2F)S[C@@]1(CCCN)c1ccccc1 [ARRY 520 trifluoroacetate] | ≤ 0.3 | ≤ 0.3 | ≤ 0.3 | ≤ 0.3 | ≤ 0.3 | 1 (active) | 1 (active) | 1 (active) | 1 (active) | 1 (active) | 1 (active) | 1 (active) | 1 (active) | 1 (active) | 1 (active) | 1 (active) | 1 (active) | 1 (active) | 1 (active) | 1 (active)
5 | COc1ccc(C[C@H](N)C(=O)N[C@H]2[C@@H](O)[C@H](n3cnc4c(N(C)C)ncnc43)O[C@@H]2CO)cc1 [Puromycin dihydrochloride] | ≤ 0.3 | 1 | 1 | 1 | 1 | 1 (active) | 1 (active) | 1 (active) | 1 (active) | 1 (active) | 1 (active) | 1 (active) | 1 (active) | 1 (active) | 1 (active) | 1 (active) | 1 (active) | 1 (active) | 1 (active) | 1 (active)
6 | CC(=O)Nc1ccc(C(=O)Nc2ccccc2N)cc1 | 1 | 1 | 1 | 3 | 1 | 1 (active) | 1 (active) | 1 (active) | 1 (active) | 1 (active) | 1 (active) | 1 (active) | 1 (active) | 1 (active) | 1 (active) | 1 (active) | 1 (active) | 1 (active) | 1 (active) | 1 (active)
7 | CC(C)c1cc(-c2n[nH]c(=O)n2-c2ccc3c(ccn3C)c2)c(O)cc1O [ganetespib] | ≤ 0.3 | ≤ 0.3 | ≤ 0.3 | ≤ 0.3 | ≤ 0.3 | 1 (active) | 1 (active) | 1 (active) | 1 (active) | 1 (active) | 1 (active) | 1 (active) | 1 (active) | 1 (active) | 1 (active) | 1 (active) | 1 (active) | 1 (active) | 1 (active) | 1 (active)
8 | CCC1=C[C@@H]2CN(C1)Cc1c([nH]c3ccccc13)[C@@](C(=O)OC)(c1cc3c(cc1OC)N(C)[C@H]1[C@@](O)(C(=O)OC)[C@H](OC(C)=O)[C@]4(CC)C=CCN5CC[C@]31[C@@H]54)C2 [vinorelbine] | ≤ 0.3 | ≤ 0.3 | ≤ 0.3 | ≤ 0.3 | ≤ 0.3 | 1 (active) | 1 (active) | 1 (active) | 1 (active) | 1 (active) | 1 (active) | 1 (active) | 1 (active) | 1 (active) | 1 (active) | 1 (active) | 1 (active) | 1 (active) | 1 (active) | 1 (active)
9 | Cc1c(NC(=O)OC[C@@H]2COCCN2)cn2ncnc(Nc3ccc4c(cnn4Cc4cccc(F)c4)c3)c12 | 1 | 1 | 1 | ≤ 0.3 | 1 | 1 (active) | 1 (active) | 1 (active) | 1 (active) | 1 (active) | 1 (active) | 1 (active) | 1 (active) | 1 (active) | 1 (active) | 1 (active) | 1 (active) | 1 (active) | 1 (active) | 1 (active)
10 | CN1CCN(c2ccc(OC(F)(F)F)c(Nc3ncc4c(n3)-c3c(c(C(N)=O)nn3CCO)CC4)c2)CC1 | ≤ 0.3 | ≤ 0.3 | ≤ 0.3 | ≤ 0.3 | ≤ 0.3 | 1 (active) | 1 (active) | 1 (active) | 1 (active) | 1 (active) | 1 (active) | 1 (active) | 1 (active) | 1 (active) | 1 (active) | 1 (active) | 1 (active) | 1 (active) | 1 (active) | 1 (active)
11 | O=C1Cc2c([nH]c3ccc(Br)cc23)-c2ccccc2N1 [Kenpaullone] | 3 | 3 | 3 | 3 | 3 | 1 (active) | 1 (active) | 1 (active) | 1 (active) | 1 (active) | 1 (active) | 1 (active) | 1 (active) | 1 (active) | 1 (active) | 1 (active) | 1 (active) | 1 (active) | 1 (active) | 1 (active)
12 | C[C@@H]1COCCN1c1cc(C2(S(C)(=O)=O)CC2)nc(-c2cccc3[nH]ccc23)n1 | ≤ 0.3 | 1 | ≤ 0.3 | ≤ 0.3 | 1 | 1 (active) | 1 (active) | 1 (active) | 1 (active) | 1 (active) | 1 (active) | 1 (active) | 1 (active) | 1 (active) | 1 (active) | 1 (active) | 1 (active) | 1 (active) | 1 (active) | 1 (active)
13 | CN1CCC(=C2c3ccccc3CC(=O)c3sccc32)CC1 [ketotifen] | 9 | 9 | 9 | 9 | 9 | 1 (active) | 1 (active) | 1 (active) | 1 (active) | 1 (active) | 1 (active) | 1 (active) | 1 (active) | 1 (active) | 1 (active) | 1 (active) | 1 (active) | 1 (active) | 1 (active) | 1 (active)
14 | COc1cc(N2CCOCC2)ccc1Nc1ncc(Cl)c(Nc2ccccc2NS(C)(=O)=O)n1 | 3 | 3 | 3 | 3 | 3 | 1 (active) | 1 (active) | 1 (active) | 1 (active) | 1 (active) | 1 (active) | 1 (active) | 1 (active) | 1 (active) | 1 (active) | 1 (active) | 1 (active) | 1 (active) | 1 (active) | 1 (active)
15 | COc1cccc(-c2cc(F)ccc2[C@H]2Cc3nc(N)nc(C)c3C(=O)N2)n1 | ≤ 0.3 | ≤ 0.3 | ≤ 0.3 | ≤ 0.3 | ≤ 0.3 | 1 (active) | 1 (active) | 1 (active) | 1 (active) | 1 (active) | 1 (active) | 1 (active) | 1 (active) | 1 (active) | 1 (active) | 1 (active) | 1 (active) | 1 (active) | 1 (active) | 1 (active)
16 | COCc1c(C(C)C)nc(C(C)C)c(/C=C/[C@@H](O)C[C@@H](O)CC(=O)O)c1-c1ccc(F)cc1 [cerivastatin] | ≤ 0.3 | 1 | 1 | ≤ 0.3 | 1 | 1 (active) | 1 (active) | 1 (active) | 1 (active) | 1 (active) | 1 (active) | 1 (active) | 1 (active) | 1 (active) | 1 (active) | 1 (active) | 1 (active) | 1 (active) | 1 (active) | 1 (active)
17 | Cc1cc(Nc2cc(C)c(C#N)c(NC(C)CCCC(C)(C)O)n2)n[nH]1 (stereo not given) [TC-A 2317 hydrochloride] | 1 | 1 | 1 | 1 | 1 | 1 (active) | 1 (active) | 1 (active) | 1 (active) | 1 (active) | 1 (active) | 1 (active) | 1 (active) | 1 (active) | 1 (active) | 1 (active) | 1 (active) | 1 (active) | 1 (active) | 1 (active)
18 | CC(C)(C)Nc1nc(Nc2ccc(C(N)=O)cc2)cc(N)c1C#N | 3 | 3 | 3 | 3 | 3 | 1 (active) | 1 (active) | 1 (active) | 1 (active) | 1 (active) | 1 (active) | 1 (active) | 1 (active) | 1 (active) | 1 (active) | 1 (active) | 1 (active) | 1 (active) | 1 (active) | 1 (active)
19 | COc1cc(Br)c(Nc2nc(-c3c(C)nc4ncccn34)cs2)c(Br)c1 | 1 | 1 | 1 | 1 | 1 | 1 (active) | 1 (active) | 1 (active) | 1 (active) | 1 (active) | 1 (active) | 1 (active) | 1 (active) | 1 (active) | 1 (active) | 1 (active) | 1 (active) | 1 (active) | 1 (active) | 1 (active)
20 | Nc1cccc(-c2cc3c(Oc4cccc(O)c4)ncnc3[nH]2)c1 | 1 | 1 | 9 | 1 | 1 | 1 (active) | 1 (active) | 1 (active) | 1 (active) | 1 (active) | 1 (active) | 1 (active) | 1 (active) | 1 (active) | 1 (active) | 1 (active) | 1 (active) | 1 (active) | 1 (active) | 1 (active)
21 | CNC(=O)c1ccccc1Sc1ccc2c(/C=C/c3ccccn3)n[nH]c2c1 [Axitinib] | 1 | 9 | 1 | 3 | 1 | 1 (active) | 1 (active) | 1 (active) | 1 (active) | 1 (active) | 1 (active) | 1 (active) | 1 (active) | 1 (active) | 1 (active) | 1 (active) | 1 (active) | 1 (active) | 1 (active) | 1 (active)
